Records with an inconclusive call do not appear. The source made the active and inactive calls. How the source made its calls, unless noted: active means hit-call score of the fitted dose curve at least 0.9, where 1 is the maximum; inconclusive means response in the unintended direction; inactive means score below 0.9.
Experiments:
[1] = TOX21_p53_BLA_p2_viability: Viability Assessment in the Tox21 HCT-116 p53 Agonism Beta-lactamase Assay, Phase 2 (AID 2283591);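 further: compound exposure lasted 16 h at 37 °C; actives lower the ATP signal meaning cytotoxicity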
How it was run: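 Cytotoxicity readout: CellTiter-Glo ATP luminescence, 30 min at room temperature, after the beta-lactamase read. Cells were HCT116 exposed 16 h at 37C to compounds pin-transferred at 217-fold dilution from DMSO stocks.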

[2] = molecular target: Cellular tumor antigen p53 (Homo sapiens) (UniProt P04637); experiment: TOX21_p53_BLA_p2_ratio: Tox21 HCT-116 p53 Agonism Beta-lactamase Assay, Ratio, Phase 2 (AID 2283592)
How it was run: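 Ratio endpoint: beta-lactamase cleavage of CCF4-AM, blue (460 nm) over green (530 nm). HCT116 reporter line; 16 h treatment, 37C; substrate 2 h RT.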

[3] = TOX21_p53_BLA_p3_viability: Viability Assessment in the Tox21 HCT-116 p53 Agonism Beta-lactamase Assay, Phase 3 (AID 2283593);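 further: cells exposed to compound for 16 h before reading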
How it was run: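 Cellular ATP was quantified by CellTiter-Glo luminescence, read after 30 min at room temperature. Beforehand, HCT116 cells (4000/well) received compound 5 h post-seeding, 217-fold diluted from DMSO, then incubated 16 h at 37C.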

[4] = molecular target: Cellular tumor antigen p53 (Homo sapiens) (UniProt P04637); experiment: TOX21_p53_BLA_p3_ratio: Tox21 HCT-116 p53 Agonism Beta-lactamase Assay, Ratio, Phase 3 (AID 2283596)
How it was run: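 Cells were seeded at 4000/well, rested 5 h at 37C, then dosed with DMSO compound solutions (217-fold dilution) for 16 h. CCF4-AM substrate was loaded for 2 h at room temperature, and the 460/530 nm emission ratio was fitted for gain of signal versus DMSO.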

[5] = molecular target: Cellular tumor antigen p53 (Homo sapiens) (UniProt P04637); experiment: TOX21_p53_BLA_p5_ratio: Tox21 HCT-116 p53 Agonism Beta-lactamase Assay, Ratio, Phase 5 (AID 2283599)
How it was run: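 Beta-lactamase reporter ratio (blue 460 nm over green 530 nm, 405 nm excitation) after 2 h CCF4-AM loading, in HCT-116 cells exposed 16 h at 37 C to compounds pinned at 217-fold dilution. Increases relative to DMSO baseline scored.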

[6] = TOX21_p53_BLA_p5_viability: Viability Assessment in the Tox21 HCT-116 p53 Agonism Beta-lactamase Assay, Phase 5 (AID 2283600)
How it was run: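 Luciferase-coupled ATP quantitation of cells treated for 16 h (37C, 5% CO2) with test chemicals delivered in DMSO via a 217-fold dilution; 4000 cells/well; reagent incubated 30 min at room temperature before luminescence reading.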

[7] = molecular target: Cellular tumor antigen p53 (Homo sapiens) (UniProt P04637); experiment: TOX21_p53_BLA_p4_ratio: Tox21 HCT-116 p53 Agonism Beta-lactamase Assay, Ratio, Phase 4 (AID 2283601)
How it was run: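 Signal is the blue/green (460nm/530nm) ratio of cleaved versus uncleaved CCF4-AM substrate, read after 2 h substrate loading. Cells were HCT116 carrying the p53-responsive beta-lactamase reporter, dosed 16 h at 37C, 5% CO2; CellTiter-Glo measured in parallel.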

[8] = TOX21_p53_BLA_p4_viability: Viability Assessment in the Tox21 HCT-116 p53 Agonism Beta-lactamase Assay, Phase 4 (AID 2283597);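 further: hits lower the luminescence signal meaning cytotoxicity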
How it was run: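 Cytotoxicity was inferred from loss of CellTiter-Glo luminescence. HCT116 cells had been dosed with compounds after 5 h plating, incubated 16 h at 37C and 5% CO2, and exposed to the CCF4-AM substrate for 2 h.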

[9] = CCTE_Shafer_MEA_dev_firing_rate_mean: CCTE's Neural Network Formation Assay for Mean Firing Rate, Shafer Lab (AID 2284031; active means hit-call score of the fitted dose curve at least 0.9, where 1 is the maximum; inactive means score below 0.9)
How it was run: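 Extracellular spike frequency, AUC over DIV 5–12 recordings, in rat cortical neuron MEA cultures dosed from plating; loss direction vs DMSO.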

[10] = CCTE_Shafer_MEA_dev_per_burst_spike_percent: CCTE's Neural Network Formation Assay for Percent of Spikes in a Burst, Shafer Lab (AID 2284032; active means hit-call score of the fitted dose curve at least 0.9, where 1 is the maximum; inactive means score below 0.9)
How it was run: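 Value is trapezoidal AUC over recordings on days 5, 7, 9 and 12 of the well-mean fraction of spikes falling in single-electrode bursts; rat cortical cultures exposed continuously from plating, treatment renewed DIV 5 and 9, fitted downward against DMSO.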

[11] = CCTE_Shafer_MEA_dev_per_burst_interspike_interval: CCTE's Neural Network Formation Assay for Burst Interspike Interval, Shafer Lab (AID 2284044; active means hit-call score of the fitted dose curve at least 0.9, where 1 is the maximum; inactive means score below 0.9)
How it was run: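 Rat cortical primary cultures, 16 electrodes/well; compound from plating, renewed with full media change DIV 5 and 9. Spikes via adaptive detector; per-burst ISI well-mean over active bursting electrodes; AUC of DIV 5/7/9/12 recordings; loss-direction fit vs DMSO.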

[12] = CCTE_Shafer_MEA_dev_burst_duration_mean: CCTE's Neural Network Formation Assay for Mean Burst Duration, Shafer Lab (AID 2284045; active means hit-call score of the fitted dose curve at least 0.9, where 1 is the maximum; inactive means score below 0.9)
How it was run: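 Mean single-electrode burst duration (first to last spike), averaged over bursting electrodes per well, then integrated as area-under-curve across recordings at days 5, 7, 9 and 12. Rat cortical cultures on MEAs, compound present from plating, refreshed at feeds.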

[13] = CCTE_Shafer_MEA_dev_interburst_interval_mean: CCTE's Neural Network Formation Assay for Mean Interburst Interval, Shafer Lab (AID 2284046; active means hit-call score of the fitted dose curve at least 0.9, where 1 is the maximum; inactive means score below 0.9;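 further: well-mean interburst interval of bursting electrodes as AUC over four recording days; curve fitted for decrease in interburst interval relative to DMSO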)
How it was run: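 Network formation assay in primary rat cortical cultures, exposed from DIV 0 to 12. Mean interburst interval per well, integrated as AUC over four recordings.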

[14] = CCTE_Shafer_MEA_dev_inter_network_spike_interval_mean: CCTE's Neural Network Formation Assay for Mean Inter-network Spike Interval, Shafer Lab (AID 2284047; active means hit-call score of the fitted dose curve at least 0.9, where 1 is the maximum; inactive means score below 0.9)
How it was run: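 Compound was given at plating to primary rat cortical neurons and renewed with full medium changes on DIV 5 and 9. Extracellular activity was recorded on days 5, 7, 9, 12; AUC values were fitted for loss relative to DMSO control.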

[15] = CCTE_Shafer_MEA_dev_network_spike_number: CCTE's Neural Network Formation Assay for Number of Network Spikes, Shafer Lab (AID 2284048; active means hit-call score of the fitted dose curve at least 0.9, where 1 is the maximum; inactive means score below 0.9;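 further: synchronized bursts across electrodes counted on days 5 7 9 12 and integrated as AUC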)
How it was run: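 Number of network spikes (coordinated firing across electrodes) recorded on days 5, 7, 9 and 12 and summarised as area under the curve. Rat cortical cultures on MEA, continuous compound exposure with full medium/treatment exchange at DIV 5 and 9.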

[16] = CCTE_Shafer_MEA_dev_network_spike_peak: CCTE's Neural Network Formation Assay for Mean Number of Electrodes in Network Spike, Shafer Lab (AID 2284049; active means hit-call score of the fitted dose curve at least 0.9, where 1 is the maximum; inactive means score below 0.9)
How it was run: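 Rat cortical primary culture, 1.5 x 10^5 cells/well, 48-well MEA (16 electrodes/well). Dosing day 0 through DIV 12, full media/compound exchange DIV 5, 9. AxIS adaptive spike detection; AUC over days 5/7/9/12; loss-of-signal vs DMSO.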

[17] = CCTE_Shafer_MEA_dev_spike_duration_mean: CCTE's Neural Network Formation Assay for Mean Spike Duration, Shafer Lab (AID 2284051; active means hit-call score of the fitted dose curve at least 0.9, where 1 is the maximum; inactive means score below 0.9;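 further: mean network spike duration pooled as area under curve over DIV 5 to 12 recordings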)
How it was run: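 With DMSO as baseline, loss of mean network spike duration was scored from extracellular recordings of rat cortical neurons on MEA plates. Exposure spanned plating to DIV 12; the four recording days were collapsed into one AUC value.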

[18] = CCTE_Shafer_MEA_dev_network_spike_duration_std: CCTE's Neural Network Formation Assay for Standard Deviation of Network Spike Duration, Shafer Lab (AID 2284052; active means hit-call score of the fitted dose curve at least 0.9, where 1 is the maximum; inactive means score below 0.9;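 further: hits are decreases in network spike duration SD versus DMSO vehicle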)
How it was run: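 Developing networks of rat cortical neurons were exposed over twelve days in vitro on 48-well MEA plates. Trapezoidal AUC of recordings (DIV 5–12) was analysed for signal loss relative to DMSO vehicle.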

[19] = CCTE_Shafer_MEA_dev_per_network_spike_spike_number_mean: CCTE's Neural Network Formation Assay for Mean Number of Spikes in a Network Spike, Shafer Lab (AID 2284053; active means hit-call score of the fitted dose curve at least 0.9, where 1 is the maximum; inactive means score below 0.9)
How it was run: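 First, rat cortical cells (1.5 x 10^5/well) were seeded onto MEA wells; second, dosing began at plating and was refreshed on DIV 5 and 9; finally, network-spike spike counts across DIV 5–12 were summarized as AUC.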

[20] = CCTE_Shafer_MEA_dev_per_network_spike_spike_percent: CCTE's Neural Network Formation Assay for Percent of Spikes in a Network Spike, Shafer Lab (AID 2284054; active means hit-call score of the fitted dose curve at least 0.9, where 1 is the maximum; inactive means score below 0.9)
How it was run: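 Metric: fraction of spikes falling in a 0.05 s window at network-spike peaks. Recordings were made on days 5, 7, 9 and 12 and collapsed by trapezoidal AUC. Cultures were rat cortical neurons on MEA plates, dosed continuously from plating, re-dosed at media changes.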

[21] = CCTE_Shafer_MEA_dev_mutual_information_norm: CCTE's Neural Network Formation Assay for Mutual Information Normalization, Shafer Lab (AID 2284091; active means hit-call score of the fitted dose curve at least 0.9, where 1 is the maximum; inactive means score below 0.9)
How it was run: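 Shared information across electrodes, tracked on days 5, 7, 9 and 12 of network development and collapsed as trapezoidal area under the curve. Rat cortical cultures were treated continuously from plating, with treatment renewed at feeds on DIV 5 and 9; DMSO baseline, negative-direction fit.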

[22] = CCTE_Shafer_MEA_dev_correlation_coefficient_mean: CCTE's Neural Network Formation Assay for Mean Correlation Coefficient, Shafer Lab (AID 2284093; active means hit-call score of the fitted dose curve at least 0.9, where 1 is the maximum; inactive means score below 0.9)
How it was run: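 Extracellular firing from rat cortical networks on 48-well MEAs, DMSO-referenced, negative fitting direction. Compound present from plating to DIV12; mean pairwise correlation per well integrated over DIV5–12 recordings by trapezoidal AUC.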

Measured: outcome

Chain of Cellular tumor antigen p53 (Homo sapiens) (P04637 whole entry, looked up): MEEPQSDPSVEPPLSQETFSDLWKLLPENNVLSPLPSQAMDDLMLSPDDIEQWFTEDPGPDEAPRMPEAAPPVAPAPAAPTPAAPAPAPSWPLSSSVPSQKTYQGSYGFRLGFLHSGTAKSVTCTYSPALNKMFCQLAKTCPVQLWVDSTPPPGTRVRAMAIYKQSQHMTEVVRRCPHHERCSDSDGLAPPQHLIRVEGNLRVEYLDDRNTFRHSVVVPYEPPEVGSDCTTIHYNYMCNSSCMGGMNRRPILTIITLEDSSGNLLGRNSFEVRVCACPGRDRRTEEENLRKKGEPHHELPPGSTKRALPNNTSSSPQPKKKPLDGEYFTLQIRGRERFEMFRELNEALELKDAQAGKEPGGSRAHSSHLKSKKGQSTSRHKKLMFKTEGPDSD

O=Cc1ccccc1
inactive: [1] | [2] | [3] | [4] | [5] | [6] | [7]

CCC1(c2ccccc2)C(=O)NC(=O)NC1=O
not listed: [7]
inactive: all other assays above

COC(=O)[C@@H](N)CCCN/C(N)=N/[N+](=O)[O-]
inactive: [1] | [2] | [3] | [4] | [5]

Reference: PubChem BioAssay (EPA / NIEHS)
